Compounds without any hit were thinned out: in the full panel of roughly 83,000, 20% have a hit.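 How to read the values: 0–100, growth inhibition (40 = 60% inhibited); 0, no net growth; -100 to 0, cell death (-40 = 40% of starting cells died; -100 = all dead).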 The source made the active and inactive calls. How the source made its calls: active means growth percent below 10; inactive means the rest.
Assays:
Experiment in all cases: NCI-60 one-dose screen, 48 h (100 = growth as untreated, 0 = no growth, -100 = all killed)
Conditions in all cases: 10 µM unless noted
SR leukemia = system: SR leukemia
RPMI-8226 leukemia = system: RPMI-8226 leukemia
OVCAR-5 ovarian = system: OVCAR-5 ovarian
OVCAR-4 ovarian = system: OVCAR-4 ovarian
IGROV1 ovarian = system: IGROV1 ovarian
OVCAR-3 ovarian = system: OVCAR-3 ovarian
HS 578T breast = system: HS 578T breast
NCI/ADR-RES ovarian = system: NCI/ADR-RES ovarian
SK-OV-3 ovarian = system: SK-OV-3 ovarian
OVCAR-8 ovarian = system: OVCAR-8 ovarian

Row | SMILES | growth (SR leukemia) | growth (RPMI-8226 leukemia) | growth (OVCAR-5 ovarian) | growth (OVCAR-4 ovarian) | growth (IGROV1 ovarian) | growth (OVCAR-3 ovarian) | growth (HS 578T breast) | growth (NCI/ADR-RES ovarian) | growth (SK-OV-3 ovarian) | growth (OVCAR-8 ovarian)
1 | COc1cccc2cc(-c3cc4ccccc4[nH]3)c(=NC(=O)c3ccc(Cl)cc3)oc12 | 62.7% (inactive) | 76.1% (inactive) | 85.9% (inactive) | 66.8% (inactive) | 53.7% (inactive) | 67% (inactive) | 70.8% (inactive) | 53% (inactive) |  | 
2 | O=C(/C=C/CN1CCOCC1)Nc1cc2c(Nc3ccc(F)c(Cl)c3F)ncnc2cc1OCCOC(F)F | 60.7% (inactive) | 17.8% (inactive) | 49.6% (inactive) | 54.7% (inactive) | -11.1% (active) | 48.9% (inactive) | 23.1% (inactive) | 36.2% (inactive) | 11.8% (inactive) | 
3 | O=C1Nc2cc(Cl)ccc2Oc2cc(Oc3ccccc3)ccc21 | 20.7% (inactive) |  | 83% (inactive) | 71.5% (inactive) | 63.3% (inactive) | 27.6% (inactive) | 43.3% (inactive) | 18.9% (inactive) | 47.4% (inactive) | 88% (inactive)
4 | COc1cc(OC)cc(-c2n[nH]nc2-c2ccc3c(c2)OCO3)c1 | 14.4% (inactive) | 26.2% (inactive) | 4.97% (active) | 52.5% (inactive) | 39.5% (inactive) | 10% (inactive) | 12.1% (inactive) | 3.37% (active) | 16.3% (inactive) | 
5 | Cc1oc2ncnc(Nc3ccccc3)c2c1C(=O)NCCO | 52.2% (inactive) | 94.8% (inactive) | 93.2% (inactive) | 103% (inactive) |  | 102% (inactive) | 90.5% (inactive) | 102% (inactive) | 100% (inactive) | 
6 | COc1ccc(/C=C(\C#N)c2ccc([N+](=O)[O-])cc2)c2ccccc12 | 31% (inactive) | 82.8% (inactive) | 92.8% (inactive) | 2.84% (active) |  | 62.6% (inactive) |  | 50% (inactive) | 5.28% (active) | 
7 | O=C(CNc1ccc(Cl)cc1)Nc1ccc(-c2nc3ccccc3s2)cc1 | 11.5% (inactive) | 46% (inactive) | 121% (inactive) | 23.1% (inactive) | 34.3% (inactive) | 28.9% (inactive) |  | 64.5% (inactive) | 89.7% (inactive) | 
8 | CC(C)C[C@H](NC(=O)Cn1ccc(NCc2ccccc2)cc1=O)B(O)O | 5.45% (active) | -13.9% (active) | 38.9% (inactive) | 48.2% (inactive) | 41.1% (inactive) | -54.5% (active) | 8.69% (active) | 80.7% (inactive) | 56.5% (inactive) | 
9 | NC(=O)NC(=O)/C=C/C(=O)OCCCl | 96.8% (inactive) | 93.3% (inactive) | 96.9% (inactive) | 107% (inactive) | 109% (inactive) | 106% (inactive) |  | 109% (inactive) | 105% (inactive) | 
10 | CCOC(=O)c1ccccc1NC(c1ccccc1)c1ccc2cccnc2c1O (stereo not drawn) | 17.7% (inactive) | 17.5% (inactive) | 53.7% (inactive) | 21.5% (inactive) | 41.8% (inactive) | 32.6% (inactive) | 71.6% (inactive) | 11.9% (inactive) | 14.1% (inactive) | 
11 | NC(C(=O)O)C(O)c1ccc(OCc2ccccc2)c(OCc2ccccc2)c1 (stereo not drawn) | 92.3% (inactive) |  | 101% (inactive) | 107% (inactive) |  | 106% (inactive) | 93.4% (inactive) | 93.3% (inactive) | 103% (inactive) | 99.6% (inactive)
12 | C=C1C(=O)O[C@H]2[C@H]1CC/C(COC(=O)NCc1cc(OC)cc(OC)c1)=C\CC[C@@]1(C)O[C@@H]21 | 3.61% (active) | 5.14% (active) | 18.1% (inactive) | 9.29% (active) |  | -76.8% (active) | 37.1% (inactive) | 63.4% (inactive) | 81.7% (inactive) | 
13 | C=CCn1c(C)nc2ccc(Nc3nc(Nc4ccc(F)cc4)nc4ccccc34)cc21 | 22.4% (inactive) |  | 81.3% (inactive) | 48.3% (inactive) | 51.1% (inactive) | 51.2% (inactive) | 54.4% (inactive) | 38.4% (inactive) | 98.6% (inactive) | 33.4% (inactive)
14 | COc1cc(CCn2nnc3c(NCCCCO)ncnc32)cc(OC)c1 | 96.4% (inactive) | 95.7% (inactive) | 121% (inactive) | 99.2% (inactive) | 109% (inactive) | 107% (inactive) | 101% (inactive) | 104% (inactive) | 111% (inactive) | 
15 | O=C1N=C(c2c(-c3[nH]c(=O)c4ccc(Br)cc4c3O)c(O)c3ccccc3c2O)C(=O)c2cc(Br)ccc21 | 20.8% (inactive) | 6.4% (active) | 10.4% (inactive) | -59.7% (active) | -55.9% (active) | -81.5% (active) | -21.9% (active) | -28.9% (active) | -32.6% (active) | 
16 | CCCCCCCCCCCCNC(=S)N/N=C/c1ccc(Cl)c(Cl)c1 | 93.8% (inactive) | 102% (inactive) | 93.9% (inactive) |  | 119% (inactive) | 111% (inactive) |  | 113% (inactive) | 114% (inactive) | 

Row | SMILES | growth (SR leukemia) | growth (RPMI-8226 leukemia) | growth (OVCAR-5 ovarian) | growth (OVCAR-4 ovarian) | growth (IGROV1 ovarian) | growth (OVCAR-3 ovarian) | growth (HS 578T breast) | growth (NCI/ADR-RES ovarian) | growth (SK-OV-3 ovarian) | growth (OVCAR-8 ovarian)
17 | CCN1C(=O)N(CC)C2C1NN=c1s/c(=C3\C(=O)N(C4CCCC4)c4ccccc43)c(=O)n12 (stereo not drawn) | 0.0502% (active) | -0.279% (active) | 49.7% (inactive) | 46.1% (inactive) | 31.9% (inactive) | -35.3% (active) | -7.85% (active) | -22.8% (active) |  | 
18 | CCC(c1ccc(OC)cc1)C(CC)c1ccc(O)c(CN2CCCC2)c1 (stereo not drawn) | -43% (active) |  | 63% (inactive) | 31.7% (inactive) |  | 20.3% (inactive) | 12.4% (inactive) | 18.7% (inactive) | 34.5% (inactive) | 36.7% (inactive)
19 | O=C(CCCn1c(=O)c2sc3ccccc3c2n2nnc(-c3ccccc3)c12)NCCc1cnc[nH]1 | 84.2% (inactive) | 62.5% (inactive) | -78.9% (active) | -54.5% (active) |  | -47.6% (active) | 90.6% (inactive) | 36.1% (inactive) | 75.3% (inactive) | 
20 | Cc1cnc(NC(=O)C(Cc2ccccc2)NC(=O)c2ccccc2)s1 (stereo not drawn) | 41% (inactive) | -15.7% (active) | 106% (inactive) | 59.4% (inactive) | -19.6% (active) | 83.8% (inactive) | 85.8% (inactive) | 65.6% (inactive) | 108% (inactive) | 
21 | CCC(c1ccc(OC)cc1)C(CC)c1ccc(OCC[N+](C)(C)C)cc1 (stereo not drawn) | 53.9% (inactive) |  | 91% (inactive) | 63.4% (inactive) |  | 34.6% (inactive) | 63.6% (inactive) | 100% (inactive) | 87.7% (inactive) | 51.4% (inactive)
22 | CCC#CC[C@H]1C/C=C2/C(=O)C=C[C@@H]2C/C=C\CCCC(=O)O1 | 5.38% (active) | 4.15% (active) | 18.4% (inactive) | 40.1% (inactive) | 7.74% (active) | 6.81% (active) | 40.2% (inactive) | 22.7% (inactive) | 26.5% (inactive) | 
23 | CCN1C(=O)N(CC)C2Nn3c(s/c(=C4\C(=O)N(C5CCCC5)c5ccccc54)c3=O)=NC21 (stereo not drawn) | 34.8% (inactive) | 54.1% (inactive) | 77.5% (inactive) | 55.7% (inactive) | 67.3% (inactive) | 40.8% (inactive) | 62% (inactive) | 10.9% (inactive) |  | 
24 | COc1cc(C2C=C(C)N=C3SC=C(C)N32)cc(OC)c1OC (stereo not drawn) | -6.27% (active) | -26.3% (active) | -45.8% (active) | 12.6% (inactive) | -49.8% (active) |  | 2% (active) |  | -5.5% (active) | 
25 | COc1cc(C2C3=C(COC3=O)Nc3c2ccc2c3CCCC2)cc2c1OCO2 (stereo not drawn) | 7.47% (active) |  | 42.8% (inactive) | 38% (inactive) | 44.7% (inactive) | -53.1% (active) | 81.8% (inactive) | 3.82% (active) | -8.93% (active) | 15.9% (inactive)
26 | COc1ccc(C(=O)c2cc(OC)c(OC)c(OC)c2)cc1/C=C/C(=O)c1ccc2c(c1)OCO2 | -10.3% (active) | -3.8% (active) | -16.7% (active) |  | 16.9% (inactive) | 1.03% (active) | 54% (inactive) | 5.77% (active) | 36.6% (inactive) | 
27 | Cc1cc(N/C=c2\sc3ncnn3c2=O)no1 | 74.8% (inactive) | 92.5% (inactive) | 108% (inactive) | 106% (inactive) | 94.4% (inactive) | 95.8% (inactive) | 98.9% (inactive) | 99.1% (inactive) | 105% (inactive) | 
28 | COC1=CC(c2ccc[nH]2)=N/C1=C\c1[nH]c(C)c(C(=O)CCCCC(=O)Oc2ccc3c(c2)CCC2C3CC[C@]3(C)[C@@H](O)CC[C@@H]23)c1C (stereo partly drawn) | 23.2% (inactive) | 45% (inactive) | 65.6% (inactive) | 48.6% (inactive) | 70.7% (inactive) |  | 54.3% (inactive) | 82.4% (inactive) | 90% (inactive) | 
29 | COc1ccc(NC(=O)/N=c2\oc3c(OC)cccc3cc2-c2cc3ccccc3[nH]2)cc1 | 107% (inactive) | 173% (inactive) | 88.3% (inactive) | 69.8% (inactive) | 50% (inactive) | 64.4% (inactive) |  | 57.7% (inactive) |  | 
30 | CCN(CC)CCC(=O)c1cccc2ccccc12 | 53.4% (inactive) | 44.4% (inactive) | 98.3% (inactive) | 119% (inactive) | 101% (inactive) | 113% (inactive) | 101% (inactive) | 104% (inactive) | 121% (inactive) | 
31 | O=[N+]([O-])c1c(S(=O)(=O)O)cc2cc(S(=O)(=O)O)ccc2c1[N+](=O)[O-] | 103% (inactive) | 109% (inactive) | 97.2% (inactive) | 114% (inactive) | 103% (inactive) | 104% (inactive) | 98.7% (inactive) | 102% (inactive) | 122% (inactive) | 
